# Source: paper PMC4336329 (PLoS ONE, 2015)
# The whole screen tested about 310,000 compounds, of which about 14,000 (4.5%) showed an effect of 50% or more. The effect is printed as a negative number. The list comes from a sample in which strong results are over-represented; it also holds similar structures and randomly drawn compounds.
# Target: human ether-à-go-go-related gene (hERG) potassium channel (human, UniProt Q12809)
# Test: primary screen, population patch clamp on CHO cells stably expressing hERG; higher = less effect of the substance
# 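Note: peak tail current of the secondary pulse compared with the same well before compound.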
# Chain of human ether-à-go-go-related gene (hERG) potassium channel (Q12809 whole entry, looked up): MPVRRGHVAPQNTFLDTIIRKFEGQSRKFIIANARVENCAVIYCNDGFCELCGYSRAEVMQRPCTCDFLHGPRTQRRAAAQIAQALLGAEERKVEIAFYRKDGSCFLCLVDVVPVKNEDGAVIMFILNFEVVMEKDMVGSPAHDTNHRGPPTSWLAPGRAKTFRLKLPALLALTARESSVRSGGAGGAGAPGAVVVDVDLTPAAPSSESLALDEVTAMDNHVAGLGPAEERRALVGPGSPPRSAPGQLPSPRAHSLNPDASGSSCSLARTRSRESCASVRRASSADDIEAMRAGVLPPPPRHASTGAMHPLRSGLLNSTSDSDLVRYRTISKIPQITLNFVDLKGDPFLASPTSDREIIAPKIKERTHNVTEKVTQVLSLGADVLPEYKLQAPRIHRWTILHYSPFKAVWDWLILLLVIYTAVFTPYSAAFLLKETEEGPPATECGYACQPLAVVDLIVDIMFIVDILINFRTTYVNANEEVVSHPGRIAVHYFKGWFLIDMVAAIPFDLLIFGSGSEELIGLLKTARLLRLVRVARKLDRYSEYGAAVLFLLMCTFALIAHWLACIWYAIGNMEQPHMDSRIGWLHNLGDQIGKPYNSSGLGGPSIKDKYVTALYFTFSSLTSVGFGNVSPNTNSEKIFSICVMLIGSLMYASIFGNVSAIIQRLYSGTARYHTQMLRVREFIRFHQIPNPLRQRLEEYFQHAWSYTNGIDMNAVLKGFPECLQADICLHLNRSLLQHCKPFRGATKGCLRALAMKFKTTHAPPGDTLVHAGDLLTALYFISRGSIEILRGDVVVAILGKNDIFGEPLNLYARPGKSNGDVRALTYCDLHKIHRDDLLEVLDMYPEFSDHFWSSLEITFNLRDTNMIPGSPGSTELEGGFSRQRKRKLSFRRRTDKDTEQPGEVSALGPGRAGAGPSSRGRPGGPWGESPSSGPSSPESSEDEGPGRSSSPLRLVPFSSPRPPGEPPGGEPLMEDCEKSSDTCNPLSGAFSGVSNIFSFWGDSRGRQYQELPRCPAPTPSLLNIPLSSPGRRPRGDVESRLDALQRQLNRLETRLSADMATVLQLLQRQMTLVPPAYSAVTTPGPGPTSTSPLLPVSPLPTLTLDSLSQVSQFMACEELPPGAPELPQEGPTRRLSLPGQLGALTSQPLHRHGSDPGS
row,SMILES,"hERG current change (%, negative = inhibition) at 10uM [%]"
1,O=c1c2ccccc2c2ccccc2c(=O)n1Cc1ccco1,3.47
2,COC(CNC(=O)CC1C(=O)N(Cc2ccccc2)C(C)c2nc3ccccc3n21)OC (stereo not drawn),9.2
3,CC(C)c1c(C(=O)N/N=C/c2ccc(-c3ccccc3)cc2)nnn1-c1nonc1N,26.6
4,O=C(c1cc(F)ccc1F)C1CCCN(C(=O)c2ccc3nccnc3c2)C1 (stereo not drawn),-50.2
5,O=C(Nc1cccc(-c2ccc(N3CCOCC3)nn2)c1)c1ccccc1,-30.8
6,Cc1cc(=O)[nH]c2c1cnn2Cc1ccccc1,3.72
7,Cc1nc2sc(C(c3ccc(F)cc3)N3CCOCC3)c(O)n2n1 (stereo not drawn),9.62
8,CCN(CC(=O)NCc1cccs1)C(=O)c1ccc(S(=O)(=O)Nc2ccccc2Cl)cc1,-26.8
9,CCN1CCN(S(=O)(=O)c2ccc(Cl)c(C(=O)N(C)C(c3ccccc3)c3ccccc3)c2)CC1,-50.5
10,O=C(Cc1cccc2ccccc12)NNC(=O)c1cccs1,15.7
11,Cc1ccc(C)c(NC2=NCCCS2)c1,1.48
12,Cc1cc(C)n2nc(C(=O)OCC(=O)Nc3ccc4c(c3)OC(F)(F)O4)nc2n1,-63.8
13,O=C(Oc1ccc2ccccc2c1)c1ccco1,5.27
14,O=C(Nc1ccccn1)C1CCN(S(=O)(=O)c2ccc3c(c2)OCCO3)CC1,-11.5
15,CC(NC(=O)C1CCN(S(=O)(=O)c2ccc(Br)s2)CC1)c1ccccc1 (stereo not drawn),-0.752
16,COc1ccc(S(=O)(=O)N(CC(C)C)C2CCS(=O)(=O)C2)cc1OC (stereo not drawn),4.62
17,CCOC(=O)C1CCCN(C(=O)c2ccc([N+](=O)[O-])cc2)C1 (stereo not drawn),-14.4
18,Cc1cc(N2C(=O)CC(N3CCN(c4ccc(C(=O)c5cccs5)cc4)CC3)C2=O)no1 (stereo not drawn),-37.3
19,CN1CCN(CC/C=C2\c3ccccc3Sc3ccc(S(=O)(=O)N(C)C)cc32)CC1,-58
20,COc1ccc(/C=N/NC(=O)c2cccc(Br)c2)cc1Cn1cc(Cl)cn1,8.83
21,CN(CC(=O)NCCc1ccccn1)S(=O)(=O)c1ccc(Cl)cc1,-17
22,CCCN(CC(=O)Nc1ccc(Cl)cc1Cl)C(=O)/C=C/c1cccc([N+](=O)[O-])c1,-15.6
23,O=C(CCC(=O)Nc1cccc(C(F)(F)F)c1)NCC1CCCO1 (stereo not drawn),11.1

row,SMILES,"hERG current change (%, negative = inhibition) at 10uM [%]"
1,Cc1sc2c(c1C)C(c1ccc(C(C)(C)C)cc1)=NCC(=O)N2CC(=O)Nc1nccs1,-17.9
2,Clc1ccc(C[n+]2cc(-c3ccccc3)n3c2CCC3)cc1Cl.[Cl-],-45.1
3,COc1ccc(-n2c(CNc3ccc(C)cc3)nnc2SCc2ccccc2)cc1,-7.09
4,CCOc1ccc(CNc2nc3ccccc3n2CCN2CCOCC2)cc1.Cl,-64.2
5,O=C(c1cc(Cl)ccc1Cl)N1CCOCC1,8
6,Cc1cc(C)n(-c2nc(SCC(=O)N3CCCC3)c3c4c(sc3n2)CCCC4)n1,-9.29
7,C/C=C/c1ccc(OCCNCc2ccccc2)c(OC)c1.O=C(O)C(=O)O,-39.8
8,O=C(NCCc1ccccc1)c1ccccc1SCC(=O)N1CCCC1,-51.3
9,COc1ccccc1N1CCN(Cc2nc(N)nc(Nc3ccccc3)n2)CC1,-69.6
10,COc1ccc(NC(=O)c2ccc(NC(=O)COC(=O)CC(NC(=O)c3ccccc3Cl)c3ccccc3)cc2)cc1 (stereo not drawn),-2.55
11,CCOC(=O)Cn1c(Br)nc2c1c(=O)[nH]c(=O)n2C,-58
12,CCN(Cc1ccccc1)C1CCN(Cc2ccccc2)CC1,-14.9
13,CCc1ccc(/C=N/NC(=O)C(=O)NCCCN2CCOCC2)cc1,-23.6
14,CC(C)=CCN1CCN(CCCc2ccccc2)CC1CCO (stereo not drawn),-26.8
15,CCOC(=O)C1(Cc2ccccc2Cl)CCN(Cc2csc(C(C)=O)c2)CC1,-12.3
16,CN(C)C=O.O=C(Nc1cccc(S(=O)(=O)NC2=NCCCCC2)c1)c1cc(-c2ccco2)nc2ccccc12,19.7
17,CN(CC(=O)Nc1ccc(N2CCOCC2)cc1)C(=O)c1cc(F)c(F)cc1Cl,-38.3
18,Cn1cc([C@@H]2C[C@H]3CN(C4CCCC4)C(=O)[C@]34CCCN24)c(-c2ccccc2)n1,-18.5
19,COc1ccc(NC2CCCN(C(=O)c3ccc(C(C)=O)s3)C2)cc1 (stereo not drawn),16.1
20,O=C(Nc1cccc(Oc2ccc3c(c2)C(=O)NC3=O)c1)c1ccco1,-21.8
21,COc1ccccc1NC(=O)N(Cc1ccco1)Cc1cc2cc(C)cc(C)c2[nH]c1=O,-2.39
22,COc1ccc(-c2cnnn2-c2ccc(NC(=O)/C=C/c3ccc(OC)c(OC)c3)cc2)cc1,-5.92
23,O=C(COc1ccc2ccccc2c1)N1CCN(C(=O)c2ccco2)CC1,-61.7

row,SMILES,"hERG current change (%, negative = inhibition) at 10uM [%]"
1,COC(=O)c1cc(C(=O)Nc2ccc(Cl)cn2)cc([N+](=O)[O-])c1,-19
2,CCN1CCN(C(=O)C2CCN(c3nnc(-n4c(C)ccc4C)s3)CC2)CC1,-13
3,C=CCc1cc(OC)ccc1OCCN(C)Cc1ccccc1.O=C(O)C(=O)O,-16.6
4,CCN1CCN(c2c(Cl)cccc2NC(=O)c2cccs2)CC1,-73.8
5,CCN(CC(=O)Nc1ccc(OC)cc1)C(=O)c1cc2c(s1)CCCCC2,16.3
6,CCN1CCN(S(=O)(=O)c2ccc(C(=O)Nc3sc4c(c3C(N)=O)CCN(CC)C4)cc2)CC1,12.4
7,COc1ccccc1N(C)S(=O)(=O)c1ccc(C(=O)NCC2CCCCC2)cc1,-3.05
8,COC(=O)C1CCN(c2ccc([N+](=O)[O-])cc2)CC1,-21.7
9,O=C1Nc2ccc(F)cc2C12Nc1ccccc1-c1nnc(SCc3ccccc3)nc1O2 (stereo not drawn),-13.2
10,COc1cc(OC)cc(C(=O)NCCCCNC(=O)c2cc(OC)cc(OC)c2)c1,4.94
11,CS(=O)(=O)c1nc(S(=O)(=O)c2ccc(Cl)cc2)c(NCCCN2CCOCC2)s1,-46.8
12,Cc1ccc(NC(=O)CCl)c(C)c1,21.6
13,Cc1cc(C)c(S(=O)(=O)c2ccccc2Cl)c(=O)[nH]1,10.7
14,COc1ccccc1NC(=O)c1cc2c(CO)cnc(C)c2oc1=Nc1ccc(OC)c(OC)c1,13.3
15,CCC(C)CCN1C(N(C)C)=NC[C@@H]1CC(C)C (stereo partly drawn),-11
16,Cc1oc2c(c(C)cc3oc(=O)c(CC(=O)NCCCN4CCCC4=O)c(C)c32)c1C,-0.519
17,Clc1ccc(SCCOCCN2CCCCC2)cc1.O=C(O)C(=O)O,-82
18,Cc1ccc(C2(c3noc(CN4CCC(c5ccncc5)CC4)n3)CCCC2)cc1,-55.5
19,O=[N+]([O-])c1ccc(N2CCN(C(=S)Nc3ccc(F)cc3)CC2)cc1,-44.4
20,CCC(=O)NC(c1cc(Cl)c2ccccc2c1O)C1CC1 (stereo not drawn),14.5
21,Cc1ccc(S(=O)(=O)NC2=NCN(CCOC(=O)c3ccc([N+](=O)[O-])cc3)CN2)cc1,12.7
22,CCCC(C)NC(=O)C1CCN(S(=O)(=O)c2ccccc2)CC1 (stereo not drawn),-12
23,CC(C)C(c1nnnn1C1CCCCC1)N1CCc2ccccc2C1 (stereo not drawn),2.91

row,SMILES,"hERG current change (%, negative = inhibition) at 10uM [%]"
1,Clc1ccc(-n2ncc3c(NCCN4CCOCC4)ncnc32)cc1,-34.7
2,COc1ccc(Cl)cc1NC(=S)Nc1cccc(C)c1,10.3
3,Cn1c(N2CCN(C(=O)Nc3ccc(C(F)(F)F)cc3)CC2)nc2ccccc21,-41.3
4,COc1ccc(CNCCC(c2ccc(F)cc2)c2ccc(OC)cc2)cc1 (stereo not drawn),-82.3
5,Cn1c(SCc2ccccc2)nnc1-c1ccc2nonc2c1,-9.18
6,COCCCN(C(=O)CSCC(=O)Nc1cccc(C)c1)c1c(N)n(Cc2ccccc2)c(=O)[nH]c1=O,11.3
7,FC(F)(F)c1nc(-c2ccncc2)ncc1-c1nnnn1-c1ccccc1,-0.18
8,COC(=O)[C@H](CCSC)NC(=O)Nc1ccc(C)c(C)c1,-83.6
9,CC(OCC(O)CN(C)CCOc1ccccc1)c1ccc(Cl)cc1 (stereo not drawn),-43.5
10,COc1cc(/C=N/n2cnnc2)ccc1OCc1ccccc1,6.55
11,CCNC(=O)COC(=O)c1[nH]c(C)c(C(=O)OC)c1C,8.24
12,CC(C)Cc1nc2oc3c(=O)[nH]cnc3c2c2c1CCCC2,-6.24
13,CCC(=O)Nc1ccc(NC(=O)c2cccc3ccccc23)cc1,23.9
14,CSc1ccccc1OCc1cc(C(=O)N2CCN(C)C(c3ccccc3)C2)no1 (stereo not drawn),-5.98
15,Cl.c1ccc(CN2CCC3(CCCc4ccccc43)CC2)cc1,-69.6
16,C=CCN1CCN(C(c2ccccc2OC)c2nnnn2C(C)(C)C)CC1.Cl (stereo not drawn),-0.19
17,CCN1CCN(C(=O)/C(C#N)=C/c2ccc(OC(F)F)cc2)CC1.Cl,-74.3
18,O=C(NC1CCN(Cc2ccccc2Cl)CC1)c1ccccc1,-65.2
19,OC(COc1ccccc1)Cn1c2ccccc2c2ccccc21 (stereo not drawn),6
20,CN1CCN(c2nc(-c3cccs3)nc3ccccc23)CC1,-73.9
21,Nc1nc(Cl)cc(-c2ccccc2)n1,-4.54
